“And” between values parts separate entries of the source, which are not always exact repeats. Equal values may be shown once. Some compounds were tested as several samples or in several runs, with calls that do not always agree. The source made the active and inactive calls. Unless noted, the rule behind the calls is not given here.

Test [1] in a line: anti-His antibody binders, primary screen, artefact control for SMM control protein annotation, biochemical, small-molecule microarray, 635 nm fluorescence (AID 1128).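 Note: score merges feature fluorescence with signal-to-noise for each printed compound spot.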 The following applies: anti-His Alexa647 antibody binding, higher = more signal.
The subject of test [2] is Human papillomavirus type 1a E7 protein (residues 1-88). Kind of test: HPV1a E7 small-molecule binders, primary screen, biochemical, small-molecule microarray, residues 1-88, 635 nm (AID 1129). The following applies: small-molecule microarray binding, fluorescence 635 nm; higher = more signal.
The target in test [3] is Focal adhesion kinase 1 (Homo sapiens) (UniProt Q05397). Kind of test: small-molecule microarray binders of FAK, primary screen, biochemical, 635/667 nm fluorescence, BSA, DTT (AID 1130).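 Note: composite of spot emission at 667 nm and signal to noise over triplicate slides.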 The note with it: PTK2 binding, 635 nm fluorescence, higher = more signal.
In test [4] the test system is Fibrinogen (Alexa647-labelled). Kind of test: fibrinogen binders on compound microarrays, profiling panel, artefact control for SMM control-protein annotation, biochemical, small-molecule microarray, 635/667 nm fluorescence (AID 1131).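 Note: z-score merges 667 nm fluorescence with per-spot signal-to-noise over triplicate slides.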 The note with it: fibrinogen-A647 binding fluorescence, higher = more signal.
The target in test [5] is Follistatin (Homo sapiens) (UniProt P19883). The test can be described thus: follistatin binders on small-molecule microarrays, primary screen, biochemical, small-molecule microarray, 635/667 nm fluorescence (AID 1132). The following applies: FST binding, 635 nm fluorescence, higher = more signal.
The target in test [6] is Fibroblast growth factor 2 (Homo sapiens) (UniProt P09038). Kind of test: FGF2 binders on small-molecule microarrays, primary screen, biochemical, small-molecule microarray, 635/667 nm fluorescence (AID 1133). The note with it: small-molecule microarray binding, FGF2, fluorescence 635/667; higher = more signal.
The nature of test [7]: mitochondrial membrane potential change in A549 cells, profiling panel, cell-based, JC-1 fluorescence, basal, 24 h, 100 nL (AID 1138).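 Note: A549 lung adenocarcinoma cells under basal conditions with no added stimulus; test concentration not given here.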 The note with it: higher = more signal.
In test [8] the test system is Lefty1. Kind of test: Lefty1 binders on small-molecule microarrays, primary screen, biochemical, small-molecule microarray, 635/667 nm fluorescence (AID 1139). The following applies: small-molecule microarray binding, fluorescence 635/667; higher = more signal.
Test [9] concerns wheat germ agglutinin (Triticum aestivum), Alexa647-labelled. The test can be described thus: wheat germ agglutinin binders on compound microarrays, profiling panel, artefact control for SMM control-protein annotation, biochemical, small-molecule microarray, 635/667 nm fluorescence (AID 1140).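 Note: score merges 667 nm feature emission with signal to noise over triplicate slides.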 The following applies: WGA-A647 binding, 635 nm fluorescence, higher = more signal.
For test [10], the target named is Luciferin 4-monooxygenase (Photinus pyralis) (UniProt P08659). The test can be described thus: firefly luciferase enzyme inhibitors, primary screen, biochemical, luminescence, purified enzyme, 2006 set (AID 1141).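 Note: cell-free assay with purified firefly luciferase at 100 ng per well in PBS; test concentration not given here.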 The note with it: SteadyGlo luminescence, 30 min, higher = more signal, called active from +8 up or from −8 down.
In test [11] the test system is Wnt5a (protein binding on small-molecule microarray). The test can be described thus: Wnt5a binders on small-molecule microarray, primary screen, biophysical, 635/667 nm fluorescence (AID 1142).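 Note: fluorescence read at 667 nm with signal to noise per printed feature.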 The following applies: 635 nm fluorescence, higher = more signal.
Test [12] in a line: cell viability in Huh7 cells, primary screen, cytotoxicity control for HCV replication inhibitor project, CellTiter-Glo luminescence, basal, 48 h (AID 1143).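 Note: Huh7 hepatoma cells carrying a hepatitis C replication reporter with no stimulus; test concentration not given here.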 The note with it: Huh7 HCV replicon, higher = more signal, called active from +8 up or from −8 down. On the technique in general: Cellular ATP, detected with luciferase, serves as a proxy for viable cell number.
Test [13] can be described thus: P. aeruginosa biofilm formation inhibitors, primary screen, PAO1 strain, BacTiter-Glo luminescence, LB-PBS (AID 1144). The note with it: 12 h, higher = more signal.
The nature of test [14]: CREB reporter modulators without forskolin, primary screen, cell-based, PC12, CRE-LacZ reporter, unstimulated (AID 1145). The following applies: no forskolin, luminescence, 4.5 h, higher = more signal, called active from +8 up or from −8 down.
A short description of test [15]: CREB reporter modulators under forskolin, primary screen, cell-based, PC12, CRE-LacZ reporter, forskolin-stimulated (AID 1146).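 Note: PC12 cells with 6xCRE LacZ reporter stimulated by forskolin 10 µM; beta-galactosidase reporter signal reflecting CREB driven transcription.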 The following applies: luminescence, 4.5 h, higher = more signal, called active from +8 up or from −8 down.
The target in test [16] is Streptavidin (Streptomyces avidinii) (UniProt P22629). The test can be described thus: streptavidin binders on small-molecule microarray, primary screen, artefact control for SMM compound annotation, biophysical, 635/667 nm fluorescence (AID 1147).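 Note: signal reflects streptavidin binding to arrayed compounds as a control protein.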 The following applies: streptavidin binding, higher = more signal.
A short description of test [17]: small-molecule binders of probe aInhba, primary screen, biochemical, small-molecule microarray, 635/667 nm fluorescence (AID 1148).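 Note: score merges 667nm spot fluorescence with signal-to-noise for antibody binding to printed compounds.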 The note with it: higher = more signal.
The target in test [18] is Torsin-1A (Homo sapiens) (UniProt O14656). The test can be described thus: torsin A binders from cell lysate, primary screen, small-molecule microarray, wild-type, 635/667 nm (AID 1149). The note with it: COS7 hTOR1A-WT lysate, 635 nm fluorescence, higher = more signal.
Test [19] shares this target. The test can be described thus: small-molecule binders of mutant TOR1A in lysate, primary screen, cell lysate, small-molecule microarray, COS7 lysate, 635/667 nm fluorescence (AID 1150).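 Note: score pools 667 nm emission and signal to noise measuring lysate protein binding.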 The note with it: COS7 hTOR1A mutant lysate, 635 nm fluorescence, higher = more signal.
For test [20], the system named is Sonic hedgehog protein (Shh). The test can be described thus: small-molecule binders of Shh protein, primary screen, biochemical, small-molecule microarray, 635/667 nm fluorescence (AID 1151).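 Note: Shh protein binding to compounds spotted on small-molecule microarray slides; score combines spot fluorescence intensity with signal-to-noise across triplicate slides.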 The following applies: small-molecule microarray binding, 635 nm fluorescence; higher = more signal.

Chain of Torsin-1A (Homo sapiens) (O14656 whole entry, looked up): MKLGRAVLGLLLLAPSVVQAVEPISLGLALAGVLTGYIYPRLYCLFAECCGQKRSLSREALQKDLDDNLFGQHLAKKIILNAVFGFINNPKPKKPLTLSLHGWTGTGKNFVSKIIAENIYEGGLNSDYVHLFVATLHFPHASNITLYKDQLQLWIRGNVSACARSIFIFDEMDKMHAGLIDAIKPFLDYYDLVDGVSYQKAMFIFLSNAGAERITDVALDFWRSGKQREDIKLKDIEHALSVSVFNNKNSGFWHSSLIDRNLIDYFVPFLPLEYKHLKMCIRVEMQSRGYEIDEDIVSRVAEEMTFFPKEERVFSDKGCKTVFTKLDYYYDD
Chain of Luciferin 4-monooxygenase (Photinus pyralis) (P08659 whole entry, looked up): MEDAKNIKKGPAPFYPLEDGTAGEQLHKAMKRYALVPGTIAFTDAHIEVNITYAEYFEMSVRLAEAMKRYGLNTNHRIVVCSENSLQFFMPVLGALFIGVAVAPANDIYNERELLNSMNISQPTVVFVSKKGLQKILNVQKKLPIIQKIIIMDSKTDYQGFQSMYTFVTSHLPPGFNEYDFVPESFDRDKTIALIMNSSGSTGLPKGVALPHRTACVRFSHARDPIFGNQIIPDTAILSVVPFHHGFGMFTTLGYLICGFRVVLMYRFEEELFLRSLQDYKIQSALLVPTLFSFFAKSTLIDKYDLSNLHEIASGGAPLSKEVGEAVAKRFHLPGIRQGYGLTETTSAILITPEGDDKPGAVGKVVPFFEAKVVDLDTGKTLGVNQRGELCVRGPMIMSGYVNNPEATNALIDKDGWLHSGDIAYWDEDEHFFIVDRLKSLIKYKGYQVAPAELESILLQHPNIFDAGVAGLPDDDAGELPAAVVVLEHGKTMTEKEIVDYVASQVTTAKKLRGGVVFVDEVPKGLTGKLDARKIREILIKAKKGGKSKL
Chain of Fibroblast growth factor 2 (Homo sapiens) (P09038 whole entry, looked up): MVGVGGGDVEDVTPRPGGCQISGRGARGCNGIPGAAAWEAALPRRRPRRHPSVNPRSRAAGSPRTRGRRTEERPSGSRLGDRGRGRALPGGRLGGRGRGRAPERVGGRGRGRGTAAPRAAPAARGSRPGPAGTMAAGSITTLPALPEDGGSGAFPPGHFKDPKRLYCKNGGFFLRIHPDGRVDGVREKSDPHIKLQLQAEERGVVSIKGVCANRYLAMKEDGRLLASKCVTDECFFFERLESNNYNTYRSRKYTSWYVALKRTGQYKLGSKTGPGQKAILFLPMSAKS
Chain of Focal adhesion kinase 1 (Homo sapiens) (Q05397 whole entry, looked up): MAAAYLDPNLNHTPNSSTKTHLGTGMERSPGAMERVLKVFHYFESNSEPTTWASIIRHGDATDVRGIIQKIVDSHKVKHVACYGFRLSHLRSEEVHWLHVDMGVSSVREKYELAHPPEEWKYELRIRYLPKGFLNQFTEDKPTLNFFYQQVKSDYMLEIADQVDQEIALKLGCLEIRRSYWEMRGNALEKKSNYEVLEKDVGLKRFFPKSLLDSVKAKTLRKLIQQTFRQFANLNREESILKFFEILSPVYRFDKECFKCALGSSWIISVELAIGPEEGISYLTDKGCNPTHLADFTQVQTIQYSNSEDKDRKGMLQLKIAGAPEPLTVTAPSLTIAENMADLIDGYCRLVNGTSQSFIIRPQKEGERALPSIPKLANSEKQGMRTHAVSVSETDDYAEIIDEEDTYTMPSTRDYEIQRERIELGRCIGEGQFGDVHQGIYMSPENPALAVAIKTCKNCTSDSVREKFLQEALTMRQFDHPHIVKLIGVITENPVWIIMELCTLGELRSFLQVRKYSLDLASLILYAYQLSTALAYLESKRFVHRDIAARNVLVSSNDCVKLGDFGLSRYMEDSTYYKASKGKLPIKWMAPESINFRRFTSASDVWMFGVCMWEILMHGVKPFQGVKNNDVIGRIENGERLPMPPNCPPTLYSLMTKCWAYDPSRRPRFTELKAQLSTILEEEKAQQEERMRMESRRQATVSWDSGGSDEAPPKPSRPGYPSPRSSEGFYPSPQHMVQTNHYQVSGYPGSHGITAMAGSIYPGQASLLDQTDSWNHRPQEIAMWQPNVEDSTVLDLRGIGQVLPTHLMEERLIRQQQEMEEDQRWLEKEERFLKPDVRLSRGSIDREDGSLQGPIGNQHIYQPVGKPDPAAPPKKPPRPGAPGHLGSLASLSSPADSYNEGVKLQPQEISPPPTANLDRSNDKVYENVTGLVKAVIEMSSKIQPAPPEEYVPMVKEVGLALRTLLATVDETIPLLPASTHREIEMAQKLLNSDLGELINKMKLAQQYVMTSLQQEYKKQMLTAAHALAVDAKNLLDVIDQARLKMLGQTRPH
Chain of Follistatin (Homo sapiens) (P19883 whole entry, looked up): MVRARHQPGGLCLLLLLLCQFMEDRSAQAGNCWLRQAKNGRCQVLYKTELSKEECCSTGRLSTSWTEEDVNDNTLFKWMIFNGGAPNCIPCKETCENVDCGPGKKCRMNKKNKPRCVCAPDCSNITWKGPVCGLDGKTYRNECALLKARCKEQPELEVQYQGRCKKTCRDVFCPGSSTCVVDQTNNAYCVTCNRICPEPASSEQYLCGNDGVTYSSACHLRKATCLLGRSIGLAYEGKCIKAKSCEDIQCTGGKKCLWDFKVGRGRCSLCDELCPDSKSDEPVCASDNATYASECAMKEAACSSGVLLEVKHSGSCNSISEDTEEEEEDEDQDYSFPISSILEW
Chain of Streptavidin (Streptomyces avidinii) (P22629 whole entry, looked up): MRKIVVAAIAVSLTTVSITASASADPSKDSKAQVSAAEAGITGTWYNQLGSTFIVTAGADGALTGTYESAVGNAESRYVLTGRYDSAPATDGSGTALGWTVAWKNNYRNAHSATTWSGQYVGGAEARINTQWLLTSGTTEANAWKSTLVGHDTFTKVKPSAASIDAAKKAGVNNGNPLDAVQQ

In the case of `C=CCN1C(=O)[C@]2(O[C@H](CCn3cc(CCO)nn3)[C@@H]([Si](C)(C)c3ccc(OC)cc3)[C@@H]2C)c2cc(N3C(=O)c4cccc5cccc3c45)ccc21`, the composite z-score in test [1] was 0.783 and 1.59; in test [2] it was 1.14 and 1.08; in [3], 0.216 and 0.369; in [4] it was 0.57 and 0.583; in test [5], 0.687 and 0.0673; in test [6] it was 0.296 and 0.381. The composite z-score in [8] was 0.794 and 0.721; in test [9], 0.532 and 0.53; in [11] it was 0.684 and 0.279; in test [16], 0.377 and 0.732; in test [17], -0.0719 and -0.0986; in [18] it was 0.317 and 0.0769. Besides, the composite z-score was 0.398 and 0.254 in [19]; 1.21 and 1.38 in [20]. Also, the z-score in [7] is -1.09 and -0.743; in [10], -0.511 (inactive) and 0.185 (inactive); in [12] it was -8.04 (active) and -7.97 (inactive); in test [13], -0.475 (inactive) and -0.111 (inactive); in test [14], 29.7 (active) and 37.9 (active); in test [15], -4.15 (inactive) and -3.89 (inactive).
On to `Cc1ccc(S(=O)(=O)OC[C@@H]2CN3[C@@H](CC[C@@H](C)[C@@H]3c3ccc(Br)cc3)C(=O)O2)cc1`, for which the composite z-score in [1] was 0.882 and -0.0006; in test [2], 0.433 and 0.434; in test [3], 0.0343 and 0.0817; in test [4], 0.555 and 0.193; in test [5], 0.137 and 0.577; in [6], 0.281 and 0.102. In addition, the composite z-score is 0.229 and 0.512 in [8]; 0.382 and 0.37 in test [9]; 0.225 and 0.0286 in test [11]; 0.197 and 0.0059 in [16]; -0.0736 and 0.0173 in test [17]; 0.478 and 0.543 in test [18]. Besides, the composite z-score in test [19] is 0.244 and 0.594; in [20], 0.566 and 0.616. The z-score was -0.346 and 0.285 in test [7]; 0.39 (inactive) and 0.13 (inactive) in [10]; 0.0308 (inactive) and -0.565 (inactive) in [12]; 0.152 (inactive) and -0.0678 (inactive) in test [13]; 0.471 (inactive) and 1.22 (inactive) in [14]; 0.599 (inactive) and -0.853 (inactive) in test [15].
As for `C=C[C@@H](OC)[C@H](O)c1ccc(OCCO)cc1`, the composite z-score in [1] is 3.17 and -0.401; in [2], -0.875 and -0.95; in test [3] it was 0.005 and -0.754; in test [4], -1.95 and -1.4; in [5] it was -0.286 and -0.426; in [6], -0.333 and -0.692. Also, the composite z-score in test [8] was -0.545 and -0.201; in [9], 1.26 and -0.543; in [11], -0.825 and -0.361; in [16] it was -0.912 and -1.1; in [17], -0.271 and -0.128; in test [18], -1.95 and -1.96. Moreover, the composite z-score in test [19] is -2.39 and -0.212; in [20] it was 0.18 and -0.247. Besides, the z-score was 0.27 and -0.142 in test [7]; -3.43 (inactive) and -3.1 (inactive) in test [10]; 0.423 (inactive) and -2.25 (inactive) in test [12]; -0.765 (inactive) and -0.622 (inactive) in test [13]; -0.883 (inactive) and -0.184 (inactive) in test [14]; -0.812 (inactive) and -1.15 (inactive) in test [15].
Regarding `C=CCN(Cc1ccccc1)C(=O)C(c1cccs1)N(C(=O)/C=C\C(=O)O)c1ccc(CCO)cc1` (stereo not given), the composite z-score in test [1] was -1.02 and -0.261; in test [2] it was 0.285 and -0.623; in test [3] it was -0.411 and -0.574; in [4], -1.94 and -2.45; in test [5], -1.48 and -1.4; in test [6], -1.78 and -1.47. Also, the composite z-score in test [8] was -1.9 and -1.42; in [9], -0.99 and -0.888; in test [11], -1.26 and -0.913; in test [16] it was -1.73 and -2.16; in test [17], -0.135 and -0.346; in test [18] it was -2.97 and -2.57. The composite z-score is -2.1 and -2.38 in [19]; -1.14 and -0.843 in [20]. Moreover, the z-score in test [7] is 0.579 and 0.559; in test [10] it was 0.666 (inactive) and 0.381 (inactive); in test [12], 0.735 (inactive) and 0.129 (inactive); in test [13], -0.732 (inactive) and -1.02 (inactive); in [14], -0.0778 (inactive) and -0.0656 (inactive); in test [15], 0.0736 (inactive) and -0.183 (inactive).

The values above are taken from PubChem BioAssay.
